From PubChem BioAssay AID1159580 (chemical genetic matrix, 2015)
Screen size: about 5,500 compounds; about 2,000 (36%) were called active. Inconclusive results (about 18%) are left out. Rule as the data show it: active = normalized growth mostly below about 0.91 (no sharp cut-off); inconclusive = no clear call, values can overlap the other calls; inactive = mostly above about 0.92. The list shows a part of the results.

Test: chemical genetic growth profiling, strain panel (AID 1159580);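 also: tested at 20 µM; growth read once vehicle control cultures reached saturation at 30 °C; 1 = growth at the plate median or of vehicle wells; lower values mean less growth of the strain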
Settings: S. cerevisiae deletion strains, growth OD

Measured: normalized growth

O=S(=O)(c1cccc2c(I)cccc12)N1CCCNCC1
inactive: locus YAL013W, strain DEP1, stronger effect = lower value 0.983 | locus YAL040C, strain CLN3, stronger effect = lower value 0.979 | locus YCL061C, strain MRC1 (second series), stronger effect = lower value 0.984 | locus YDR150W, strain NUM1, stronger effect = lower value 0.991 | locus YDR363W, strain ESC2, stronger effect = lower value 0.958 | locus YER002W, strain NOP16, stronger effect = lower value 1.01 | locus YGR078C, strain PAC10, stronger effect = lower value 0.982 | locus YGR229C, strain SMI1, stronger effect = lower value 1 | locus YJR075W, strain HOC1, stronger effect = lower value 1.01 | locus YNL128W, strain TEP1, stronger effect = lower value 1.06 | locus YNL153C, strain GIM3, stronger effect = lower value 0.927 | locus YNL175C, strain NOP13, stronger effect = lower value 0.995 | locus YNL197C, strain WHI3, stronger effect = lower value 0.986 | locus YNL224C, strain SQS1, stronger effect = lower value 1.02 | locus YOR083W, strain WHI5 (second series), stronger effect = lower value 0.932 | locus YPL241C, strain CIN2, stronger effect = lower value 0.984

C[C@]12C=CC(=O)C=C1CCC1C2[C@@H](O)C[C@@]2(C)C1CC[C@]2(O)C(=O)COP(=O)(O)O (stereo partly specified)
inactive: locus YAL021C, strain ccr4, stronger effect = lower value 1.01 | locus YAL026C, strain drs2, stronger effect = lower value 1 | locus YAL030W, strain snc1, stronger effect = lower value 1 | locus YBL061C, strain skt5, stronger effect = lower value 0.995 | locus YBR009C, strain hhf1, stronger effect = lower value 1 | locus YBR023C, strain chs3, stronger effect = lower value 0.998 | locus YBR171W, strain sec66, stronger effect = lower value 0.995 | locus YBR231C, strain swc5, stronger effect = lower value 1.01 | locus YBR279W, strain paf1, stronger effect = lower value 1.01 | locus YCL011C, strain gbp2, stronger effect = lower value 1 | locus YCL016C, strain dcc1, stronger effect = lower value 0.995 | locus YCL061C, strain MRC1, stronger effect = lower value 0.995 | locus YCL069W, strain vba3, stronger effect = lower value 1.01 | locus YCR088W, strain abp1, stronger effect = lower value 1.01 | locus YDL005C, strain med2, stronger effect = lower value 1 | locus YDL040C, strain nat1, stronger effect = lower value 0.997 | locus YDR001C, strain nth1, stronger effect = lower value 1 | locus YDR069C, strain doa4, stronger effect = lower value 0.998 | locus YDR137W, strain rgp1, stronger effect = lower value 1.02 | locus YDR159W, strain sac3, stronger effect = lower value 0.98 | locus YDR195W, strain ref2 0.954 | locus YDR297W, strain sur2, stronger effect = lower value 1 | locus YDR334W, strain swr1, stronger effect = lower value 1.01 | locus YDR335W, strain msn5, stronger effect = lower value 0.998 | locus YDR392W, strain spt3, stronger effect = lower value 0.96 | locus YEL003W, strain gim4, stronger effect = lower value 1.01 | locus YEL037C, strain rad23, stronger effect = lower value 1.04 | locus YEL061C, strain CIN8 (second series), stronger effect = lower value 0.999 | locus YER015W, strain faa2, stronger effect = lower value 0.999 | locus YER016W, strain bim1, stronger effect = lower value 0.99 | locus YER111C, strain swi4, stronger effect = lower value 0.998 | locus YER155C, strain BEM2 (second series), stronger effect = lower value 1.01 | locus YFR010W, strain ubp6, stronger effect = lower value 1.01 | locus YGL167C, strain pmr1, stronger effect = lower value 1 | locus YGL173C, strain kem1, stronger effect = lower value 1 | locus YGL227W, strain vid30, stronger effect = lower value 0.996 | locus YGL240W, strain doc1, stronger effect = lower value 0.996 | locus YGL253W, strain hxk2, stronger effect = lower value 0.995 | locus YHR013C, strain ard1, stronger effect = lower value 1 | locus YHR027C, strain rpn1, stronger effect = lower value 1 | locus YHR030C, strain SLT2, stronger effect = lower value 1.04 | locus YHR079C, strain IRE1, stronger effect = lower value 1.02 | locus YHR142W, strain chs7, stronger effect = lower value 0.999 | locus YJL092W, strain hpr5, stronger effect = lower value 0.993 | locus YJL095W, strain BCK1 (second series), stronger effect = lower value 0.994 | locus YJL095W, strain BCK1, stronger effect = lower value 0.977 | locus YJL115W, strain asf1, stronger effect = lower value 0.995 | locus YJL129C, strain trk1, stronger effect = lower value 1 | locus YJL154C, strain vps35, stronger effect = lower value 1.01 | locus YJL164C, strain tpk1, stronger effect = lower value 0.995 | locus YJL166W, strain qcr8, stronger effect = lower value 1.01 | locus YJL187C, strain SWE1, stronger effect = lower value 1.01 | locus YJR066W, strain TOR1, stronger effect = lower value 0.973 | locus YKL160W, strain elf1, stronger effect = lower value 1 | locus YKR026C, strain gcn3, stronger effect = lower value 0.984 | locus YKR091W, strain srl3, stronger effect = lower value 1 | locus YLL001W, strain dnm1, stronger effect = lower value 1 | locus YLL026W, stronger effect = lower value 0.992 | locus YLL041C, strain sdh2, stronger effect = lower value 1 | locus YLR027C, strain aat2, stronger effect = lower value 1.01 | locus YLR113W, strain HOG1, stronger effect = lower value 0.984 | locus YLR221C, strain rsa3, stronger effect = lower value 1.01 | locus YLR258W, strain gsy2, stronger effect = lower value 1 | locus YLR262C, strain YPT6 (second series), stronger effect = lower value 1.01 | locus YLR320W, strain mms22, stronger effect = lower value 1 | locus YLR342W, strain FKS1, stronger effect = lower value 0.989 | locus YLR357W, strain rsc2, stronger effect = lower value 0.983 | locus YLR370C, strain arc18, stronger effect = lower value 1 | locus YLR384C, strain iki3, stronger effect = lower value 1 | locus YML120C, strain ndi1, stronger effect = lower value 1.01 | locus YMR058W, strain fet3, stronger effect = lower value 0.996 | locus YMR125W, strain sto1, stronger effect = lower value 0.98 | locus YMR129W, stronger effect = lower value 1.01 | locus YMR205C, strain PFK2, stronger effect = lower value 0.992 | locus YMR231W, strain pep5, stronger effect = lower value 1 | locus YNL071W, strain lat1, stronger effect = lower value 1 | locus YNL183C, strain NPR1, stronger effect = lower value 0.973 | locus YNL209W, strain ssb2, stronger effect = lower value 1 | locus YNL248C, strain rpa49, stronger effect = lower value 1.02 | locus YNL322C, strain KRE1 (second series), stronger effect = lower value 1 | locus YNR049C, strain mso1, stronger effect = lower value 1.01 | locus YOR001W, strain rrp6, stronger effect = lower value 1.01 | locus YOR070C, strain gyp1, stronger effect = lower value 0.994 | locus YOR080W, strain dia2, stronger effect = lower value 0.998 | locus YOR083W, strain WHI5, stronger effect = lower value 1.01 | locus YOR106W, strain vam3, stronger effect = lower value 1.01 | locus YOR231W, strain MKK1, stronger effect = lower value 1.02 | locus YOR265W, strain rbl2, stronger effect = lower value 0.995 | locus YOR270C, strain vph1, stronger effect = lower value 1.03 | locus YOR290C, strain snf2, stronger effect = lower value 1.02 | locus YPL051W, strain arl3, stronger effect = lower value 1.01 | locus YPL078C, strain atp4, stronger effect = lower value 1 | locus YPL106C, strain sse1, stronger effect = lower value 1.01 | locus YPL240C, strain hsp82, stronger effect = lower value 0.996 | locus YPL256C, strain CLN2, stronger effect = lower value 0.997
